“And” between values parts separate entries of the source, which are not always exact repeats. Equal entries are not always repeated. The campaign covered roughly 5,500 compounds. About 2,000 (36%) were called active. About 18% were inconclusive and are not listed. Rule as the data show it: active = normalized growth mostly below about 0.91 (no sharp cut-off); inconclusive = no clear call, values can overlap the other calls; inactive = mostly above about 0.92. The list shows a part of the results.
Assay: chemical genetic growth profiling, strain panel (AID 1159580);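 also: tested at 20 µM; growth read once vehicle control cultures reached saturation at 30 °C; 1 = growth at the plate median or of vehicle wells; lower values mean less growth of the strain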
Conditions: S. cerevisiae deletion strains, growth OD

Measured: normalized growth

O=c1[nH]c(=O)n(C2C[C@@H](O)[C@@H](CO)O2)cc1F (stereo partly drawn)
inactive: locus YAL013W, strain DEP1, active compounds read low 1.04 | locus YAL021C, strain ccr4, active compounds read low 1.01 | locus YAL026C, strain drs2, active compounds read low 0.996 | locus YAL030W, strain snc1, active compounds read low 0.992 | locus YBL061C, strain skt5, active compounds read low 0.987 | locus YBR009C, strain hhf1, active compounds read low 1 | locus YBR021W, strain FUR4, active compounds read low 1 | locus YBR023C, strain chs3, active compounds read low 1 | locus YBR171W, strain sec66, active compounds read low 0.993 | locus YBR229C, strain ROT2, active compounds read low 1 | locus YBR231C, strain swc5, active compounds read low 1 | locus YBR279W, strain paf1, active compounds read low 1.01 | locus YCL011C, strain gbp2, active compounds read low 1.01 | locus YCL016C, strain dcc1, active compounds read low 0.994 | locus YCL029C, strain bik1, active compounds read low 1.01 | locus YCL061C, strain MRC1, active compounds read low 0.996 | locus YCL069W, strain vba3, active compounds read low 0.987 | locus YCR088W, strain abp1, active compounds read low 0.986 | locus YDL005C, strain med2, active compounds read low 0.992 | locus YDL035C, strain GPR1, active compounds read low 0.99 | locus YDL040C, strain nat1, active compounds read low 1.01 | locus YDL074C, strain BRE1, active compounds read low 1.04 | locus YDL101C, strain DUN1, active compounds read low 1.03 | locus YDL185W, strain tfp1, active compounds read low 1.01 | locus YDL192W, strain arf1, active compounds read low 1.02 | locus YDR001C, strain nth1, active compounds read low 0.979 | locus YDR069C, strain doa4, active compounds read low 0.998 | locus YDR101C, strain arx1, active compounds read low 1.01 | locus YDR137W, strain rgp1, active compounds read low 0.989 | locus YDR159W, strain sac3, active compounds read low 0.992 | locus YDR162C, strain NBP2, active compounds read low 0.993 | locus YDR195W, strain ref2 0.984 | locus YDR297W, strain sur2, active compounds read low 0.998 | locus YDR318W, strain mcm21, active compounds read low 1.01 | locus YDR334W, strain swr1, active compounds read low 0.97 | locus YDR335W, strain msn5, active compounds read low 1.01 | locus YDR388W, active compounds read low 1.01 | locus YDR392W, strain spt3, active compounds read low 0.994 | locus YDR502C, strain sam2, active compounds read low 1.01 | locus YEL003W, strain gim4, active compounds read low 0.989 | locus YEL037C, strain rad23, active compounds read low 0.993 | locus YEL061C, strain CIN8 (second series), active compounds read low 0.981 | locus YEL061C, strain CIN8, active compounds read low 1.01 | locus YER015W, strain faa2, active compounds read low 0.998 | locus YER016W, strain bim1, active compounds read low 1.01 | locus YER110C, active compounds read low 1.02 | locus YER111C, strain swi4, active compounds read low 0.996 | locus YER155C, strain BEM2 (second series), active compounds read low 1.01 | locus YER155C, strain BEM2, active compounds read low 1.01 | locus YER167W, strain BCK2, active compounds read low 1 | locus YFR010W, strain ubp6, active compounds read low 1.01 | locus YGL078C, strain dbp3, active compounds read low 1 | locus YGL086W, strain mad1, active compounds read low 1.01 | locus YGL167C, strain pmr1, active compounds read low 0.996 | locus YGL173C, strain kem1, active compounds read low 1.01 | locus YGL227W, strain vid30, active compounds read low 0.979 | locus YGL240W, strain doc1, active compounds read low 0.972 | locus YGL248W, strain PDE1, active compounds read low 1.03 | locus YGL253W, strain hxk2, active compounds read low 1 | locus YGR078C, strain PAC10, active compounds read low 1.03 | locus YGR135W, strain pre9, active compounds read low 1.01 | locus YGR252W, strain gcn5, active compounds read low 1.01 | locus YHR013C, strain ard1, active compounds read low 1.01 | locus YHR027C, strain rpn1, active compounds read low 0.98 | locus YHR030C, strain SLT2, active compounds read low 1 and 0.982 | locus YHR079C, strain IRE1 (second series), active compounds read low 1.02 | locus YHR079C, strain IRE1, active compounds read low 0.965 | locus YHR094C, strain hxt1, active compounds read low 1.02 | locus YHR129C, strain ARP1, active compounds read low 1.01 | locus YHR142W, strain chs7, active compounds read low 0.985 | locus YHR200W, strain rpn10, active compounds read low 1.01 | locus YIL066C, strain RNR3, active compounds read low 0.988 | locus YIL073C, strain SPO22, active compounds read low 1.04 | locus YIL125W, strain kgd1, active compounds read low 1.02 | locus YIR030C, strain dcg1, active compounds read low 1.01 | locus YJL092W, strain hpr5, active compounds read low 0.971 | locus YJL095W, strain BCK1 (second series), active compounds read low 1.01 | locus YJL095W, strain BCK1, active compounds read low 1.06 and 0.975 | locus YJL115W, strain asf1, active compounds read low 0.982 | locus YJL129C, strain trk1, active compounds read low 0.963 | locus YJL134W, strain LCB3, active compounds read low 1.01 | locus YJL154C, strain vps35, active compounds read low 0.993 | locus YJL164C, strain tpk1, active compounds read low 1 | locus YJL166W, strain qcr8, active compounds read low 1.01 | locus YJL168C, strain set2, active compounds read low 1.01 | locus YJL187C, strain SWE1 (second series), active compounds read low 1.05 | locus YJL187C, strain SWE1, active compounds read low 0.994 | locus YJR043C, strain POL32, active compounds read low 0.975

Reference: PubChem BioAssay AID1159580 (chemical genetic matrix, 2015)
